Data from PubChem BioAssay AID493034 (The Scripps Research Institute Molecular Screening Center, 2011).
Out of some 2,400 compounds screened, about 2,200 (92%) were called active. The set was probably picked from earlier hits. The list shows a part of the results. Unmarked numbers belong to inactive results.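 Rule for the calls: active = mean inhibition over triplicate runs exceeds the cutoff derived for the earlier primary screen (cut at about 25% in these data); inactive = the rest.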

Each molecule was assayed against Platelet-activating factor acetylhydrolase IB subunit alpha2 (Homo sapiens) (UniProt P68402) (assay: inhibition of human PAFAH1B2 catalytic subunit – biochemical, fluorescence polarization, FP-rhodamine probe, triplicate, confirmation (AID 493034;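 note: 0% = enzyme with DMSO and 100% = wells lacking PAFAH1B2 protein; inhibitors lower polarization by leaving the probe unbound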)). Conditions: recombinant PAFAH1B2, FP-rhodamine probe fluorescence polarization; at 3.39 µM; hits give high values.
Chain of Platelet-activating factor acetylhydrolase IB subunit alpha2 (Homo sapiens) (P68402 whole entry, looked up): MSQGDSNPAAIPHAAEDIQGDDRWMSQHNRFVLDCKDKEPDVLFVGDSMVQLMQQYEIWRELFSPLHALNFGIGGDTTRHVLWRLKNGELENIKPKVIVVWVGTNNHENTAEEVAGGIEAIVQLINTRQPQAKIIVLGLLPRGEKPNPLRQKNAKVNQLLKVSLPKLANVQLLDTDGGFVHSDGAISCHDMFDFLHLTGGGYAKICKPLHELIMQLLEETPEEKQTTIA
`CCc1ccc2nc3sc(C(=O)Nc4nnc(CC)s4)c(N)c3cc2c1` showed an inhibition of 19.1%. With `S=C(NCCc1ccc(Cl)cc1)NC1CC1` the inhibition was 40.9% (active). `COc1ccc2[nH]c(C(=O)NCCN3CCOCC3)cc2c1` showed an inhibition of 6.21%. `ONC(=Nc1ccc(Cl)cc1)c1ccccc1` showed an inhibition of 23.1%. Molecule `O=C(NCc1cccnc1)C(=O)Nc1nc(C23CC4CC(CC(C4)C2)C3)cs1` has an inhibition of 23.7%. With `O=S(=O)(NC(=NCCc1ccc(Cl)cc1)c1ccccc1Cl)c1cccs1` the inhibition was 110% (active). In the case of `Cc1ccc(CN=C2NC(=O)C(CC(=O)NCCc3ccccc3)S2)cc1` (stereo not drawn), the inhibition is reported as 51.6% (active). Molecule `CN1CCN(S(=O)(=O)c2ccc(Sc3nnc(-c4cccs4)n3-c3ccccc3)nc2)CC1` has an inhibition of 21.5%. For `CC(Nc1ccc(Cl)cc1)c1cc(Cl)ccc1O` (stereo not drawn), the inhibition was 42.3% (active). `Cc1ccc(CSc2nnc(NC(=O)C3COc4ccccc4O3)s2)cc1` (stereo not drawn) was tested, and the inhibition was 21.4%. `O=C(O)c1ccc(N=Nc2c(O)[nH]c3ccc(Br)cc23)cc1` was tested, and the inhibition was 25.6% (active). In the case of `S=c1[nH]nc(-c2ccc(Cl)cc2)n1Cc1ccccc1`, the inhibition is reported as 32% (active). In the case of `O=C(CCc1ccc(O)cc1)c1c(O)cc(O)cc1O`, the inhibition is reported as 22.2%. In the case of `N#CC1(C#N)CC(C=O)=C(N)C1(C#N)CC(=O)C12CC3CC(CC(C3)C1)C2` (stereo not drawn), the inhibition is reported as 17.2%. `CCn1c(SCC(N)=O)nc2c(c1=O)C1(CCCC1)Cc1ccccc1-2` showed an inhibition of 20.1%. `O=C1OC[C@@H]2CCCN2C(=O)[C@H](CC(=O)N(CCO)Cc2ccccc2)C/C=C\C[C@H]1Cc1ccc(F)cc1` was tested, and the inhibition was 33.2% (active). With `Cc1ccc(S(=O)(=O)/N=C2\SC(CC(=O)Nc3ccc(F)cc3)C(=O)N2c2ccccc2)cc1` (stereo not drawn) the inhibition was 23.5%. `NC(=O)CSc1ccc(Br)cc1` was tested, and the inhibition was 39.5% (active). For `CC1CCN(S(=O)(=O)c2ccc(N=NC3=C(O)CC(C)(C)CC3=O)cc2)CC1`, the inhibition was 49.4% (active). With `O=S(=O)(Nc1ccc2cn[nH]c2c1)c1ccc(Cl)cc1` the inhibition was 18.1%. For `CC1CCCC(NC(=O)c2cccc(S(=O)(=O)NCc3ccccc3)c2)C1C` (stereo not drawn), the inhibition was 18.3%. For `CN(Cc1cccs1)C(=O)CCNS(=O)(=O)c1ccc(Br)cc1`, the inhibition was 21.4%. In the case of `O=C(O)c1cccc(COc2ccc3c(c2)CCC3)c1`, the inhibition is reported as 40% (active). `CC1(c2ccc(Cl)cc2)NC(=S)N2C1NC(=S)N2c1ccccc1` (stereo not drawn) gave an inhibition of 18.1%. For `O=C(O)C1=CC[C@@H](c2ccc(Cl)cc2)N(S(=O)(=O)c2ccc(Cl)cc2)[C@H]1c1ccc(Br)cc1`, the inhibition was 86.3% (active). In the case of `COc1cc(/C=N/N(C)S(=O)(=O)c2ccc(C)cc2)cc([N+](=O)[O-])c1O`, the inhibition is reported as 30.5% (active). `CC1CCN(S(=O)(=O)c2ccc(NC(=O)CN3CCOCC3)cc2)CC1` gave an inhibition of 20.2%. `O=C(O)CNC(=O)C12CC3CC(CC(Cl)(C3)C1)C2` showed an inhibition of 22.2%. `CCN(Cc1ccccc1)C(=O)COC(=O)c1cc(S(=O)(=O)Nc2ccccc2OC)ccc1O` showed an inhibition of 23.2%. With `Cc1c(NC(=O)CCSc2ccc(Cl)cc2)c(=O)n(-c2ccccc2)n1C` the inhibition was 24%. `N=c1c[n+](-c2ccc(Cl)cc2)[n-]o1` showed an inhibition of 18.1%. Molecule `CC(CC(=O)NCCc1ccc(Cl)cc1)S(=O)(=O)c1ccc2c(c1)NC(=O)CO2` (stereo not drawn) has an inhibition of 22.4%. With `C=C1C(=O)[C@@]23[C@H](O)C[C@@H]4C(C)(C)CC[C@H](O)[C@]4(C)[C@@H]2C[C@H](O)[C@@H]1[C@H]3O` the inhibition was 69.2% (active). In the case of `CC(C)(C)[C@H]1COC(=O)[C@@H](Cc2ccc(F)cc2)C/C=C\C[C@@H](CC(=O)N[C@H](CO)Cc2ccccc2)C(=O)N1`, the inhibition is reported as 62.1% (active). `CCOC(=O)N1CCN(C(=O)c2ccccc2NC(=O)COc2ccccc2)CC1` gave an inhibition of 1.01%. In the case of `Cc1ccc(S(=O)(=O)N2[C@@H](c3ccc(Cl)cc3)C(C(=O)O)=CC[C@H]2c2ccc(Cl)c(Cl)c2)cc1`, the inhibition is reported as 85.8% (active). With `Nc1nc(C2CCCCC2)cs1` the inhibition was 55.7% (active). `O=C(O)c1[nH]c2ccc(Cl)cc2c1CCN1C(=O)c2ccccc2C1=O` was tested, and the inhibition was 79.2% (active). With `Cc1ccc(S(=O)(=O)N/N=C/c2cccn2-c2ccc(Cl)cc2)cc1` the inhibition was 45% (active). `Cc1cc(NC(=S)N(Cc2ccc(Br)cc2)Cc2ccc(C(=O)O)cc2)ccc1Cl` gave an inhibition of 1.23%. `Cc1c(N=C2C=C(Br)C(=O)C(Br)=C2)c(=O)n(-c2ccccc2)n1C` gave an inhibition of 20.8%. For `O=c1c2c(nc3cc(-c4ccc(Cl)cc4)[nH]n13)CCS2`, the inhibition was 11.7%. For `CN1CCN(S(=O)(=O)c2ccc(Sc3nnnn3-c3ccccc3)c([N+](=O)[O-])c2)CC1`, the inhibition was 41.1% (active).
